What all share (assay type): functional
Experiment [1] addresses Solute carrier family 2, facilitated glucose transporter member 1 (Homo sapiens) (UniProt P11166). Put plainly: ST_JUDE_LEISH: Cytotoxicity at 2uM final concentration against transgenic Leishmania Mexicana promastigotes LmGLUT1 that are glucose transport deficient and complemented with the human glucose transporter GLUT1. Activity is measured by DNA content using SYBR green in vitro.

The target in experiment [2] is Hexose transporter 1 (Plasmodium falciparum) (UniProt O97467). Put plainly: ST_JUDE_LEISH: Cytotoxicity at 2uM final concentration against transgenic Leishmania Mexicana promastigotes LmPfHT that are glucose transport deficient and complemented with the Plasmodium falciparum hexose transporter. Activity is measured by DNA content using SYBR green in vitro.
The target in experiment [3] is Glucose transporter (Leishmania mexicana) (UniProt O61059). Kind of experiment: ST_JUDE_LEISH: Cytotoxicity at 2uM final concentration against transgenic Leishmania Mexicana promastigotes LmGT2 that are glucose transport deficient and complemented with the L. Mexicana glucose transporter 2. Activity is measured by DNA content using SYBR green in vitro.

Among the data in ChEMBL document CHEMBL3433997, “St. Jude Leishmania screening dataset” (2016) are inhibition values, retold here.

A word on the inhibition: it is the change of the read-out against control, counted positive when it falls.

Sequence of Solute carrier family 2, facilitated glucose transporter member 1 (Homo sapiens) (P11166 whole entry): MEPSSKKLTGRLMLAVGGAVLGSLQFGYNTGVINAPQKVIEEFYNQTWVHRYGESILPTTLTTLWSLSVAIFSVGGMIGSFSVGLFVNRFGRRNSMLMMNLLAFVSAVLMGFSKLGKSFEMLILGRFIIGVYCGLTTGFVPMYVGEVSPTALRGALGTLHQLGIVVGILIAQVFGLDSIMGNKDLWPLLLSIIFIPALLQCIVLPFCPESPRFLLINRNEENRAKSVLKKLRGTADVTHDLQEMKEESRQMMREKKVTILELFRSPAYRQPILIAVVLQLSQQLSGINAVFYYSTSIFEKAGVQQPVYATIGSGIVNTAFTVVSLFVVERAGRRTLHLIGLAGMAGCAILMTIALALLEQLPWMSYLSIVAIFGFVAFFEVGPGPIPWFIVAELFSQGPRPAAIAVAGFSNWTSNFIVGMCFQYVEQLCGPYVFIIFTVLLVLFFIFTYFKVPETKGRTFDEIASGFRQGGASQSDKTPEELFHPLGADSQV

As for `CCc1ccc(S(=O)(=O)Nc2cccc(CCN3CCC(N4CCCCC4)CC3)c2)cc1`, the values for the inhibition in experiment [1], in experiment [2] and in experiment [3] were 1.95%, 1.48% and -0.34%, respectively.
The like results for `Cc1ccc(/C=C/C(=O)NCCCCCN2CCC(c3c[nH]c4ccccc34)CC2)cc1` were, in that order, 5.46%, 5.57% and 3.18%.
In the same order, the values of `Cn1cc(CN2CCCC(COC(c3ccccc3)c3ccccc3)C2)cn1` (centres undefined) are 1.48%, 2.93% and 2.57%.
In the same order, the values of `CCc1sc(N2CCC(C)CC2)nc1C(=O)Nc1ccc(F)cc1C(F)(F)F` are 2.29%, 3.34% and 0.26%.
Turning to `CCCCOc1ccc(N2C(N)=NC(N)=NC2(C)C)cc1`, the inhibition in experiment [1] turned out to be 2.55%; in experiment [2], 1.89%; in experiment [3], 1.88%.
For `CC(=O)c1ccc(NC(=O)CSc2nc(-c3ccccc3Cl)ns2)cc1`, the inhibition in experiment [1] was determined as 2.79%; in experiment [2], 10.3%; in experiment [3] it was 9.72%.
In the same order, the values of `CN1CCN(CCNc2c3ccccc3nc3ccc4ccccc4c23)CC1` are 18.8%, 17% and 12.5%.
In the case of `Cc1cccc2nc(-c3ccc(-c4cccc(CNCCc5ccncc5)c4)cc3)[nH]c12`, the inhibition was 5.55% in experiment [1], 3.23% in experiment [2] and 0.92% in experiment [3].
As for `C=CCc1cccc(C)c1OCCCON1C(=N)N=C(N)NC1(C)C`, the results for the inhibition in experiment [1], in experiment [2] and in experiment [3] were 1.09%, 2.76% and 1.9%, respectively.
In the same order, the values of `CCN(CC)CCN(Cc1ccc(-c2ccc(C(F)(F)F)cc2)cc1)C(=O)Cn1c(CCc2cccc(F)c2F)nc(=O)c2cc(F)ccc21` are 4.48%, 2.96% and 4.5%.
The like results for `Oc1ccc2[nH]c(-c3cccs3)nc2c1CN1CCC(N2CCCC2)CC1` were, in that order, 3.78%, 6.78% and 5.89%.
With `O=C(Nc1ccc(Cn2nc(Cl)c(N3CCCNCC3)cc2=O)cc1)Nc1ccc(-c2ccccc2)cc1`, the inhibition in experiment [1] was 19.7%; in experiment [2], 15.5%; in experiment [3], 16.6%.
In the same order, the values of `Cc1cccc2nc(-c3ccc(-c4ccc(NC(=O)Nc5cccc(C#N)c5)cc4)cc3)[nH]c12` are 9.74%, 6.91% and 7.39%.
For the compound `O=C(/C=C/c1ccc(Cl)cc1)NCCCCCN1CCC(C(=O)Nc2ccc(Cl)c(Cl)c2)CC1`, the inhibition is -0.38% in experiment [1], -2.11% in experiment [2] and -0.64% in experiment [3].
The like results for `Cc1cccc2nc(-c3ccc(-c4ccc(CN5CCN(CCN6CCOCC6)CC5)cc4)s3)[nH]c12` were, in that order, 2.9%, 3.89% and 1.02%.
In the same order, the values of `Fc1ccccc1C=NNc1ccnc2cc(Cl)ccc12` are 5.84%, 7.17% and 6.07%.
For the compound `CCCCNC(=O)[C@@H](NC(=O)c1ccc(O)c(-c2ccc(Cl)c(Cl)c2)c1)C(C)C`, the inhibition in experiment [1] came to 4.49%; in experiment [2] it was 4.37%; in experiment [3], 3.47%.
Turning to `O=C(N[C@@H](CC1CCCCC1)C(=O)NCCN1CCCCC1)c1ccc(O)c(-c2ccc(Cl)c(Cl)c2)c1`, the inhibition is 0.75% in experiment [1], 1.44% in experiment [2] and 0.7% in experiment [3].
In the same order, the values of `CC[C@H](C)CNC(=O)c1ccc(-c2cccc(CN3CCC(N4CCCC4)CC3)c2)nc1` are 0.61%, 0.29% and 0.34%.
Take `CC(C)c1ccc2oc(-c3ccc(NC(=O)c4ccc([N+](=O)[O-])o4)cc3)nc2c1`: the values for the inhibition in experiment [1], in experiment [2] and in experiment [3] were 10.9%, 10.2% and 4.26%, respectively.
The like results for `O=C(Cc1ccc(Nc2nccc(Nc3cccc4[nH]ncc34)n2)cc1)Nc1ccc(C(F)(F)F)cc1` were, in that order, 5.9%, 6.7% and 4.78%.
Consider `C[C@H](NC(=O)c1c(OC2CN(C(c3ccccc3)c3ccccc3)C2)c(-c2ccccc2)nc2ccccc12)C1CCCCC1`, for which the inhibition in experiment [1] came out at 2.01%; in experiment [2] it was 0.08%; in experiment [3], 0.33%.
For `O=C(c1ccc([N+](=O)[O-])o1)N1CCN(c2ccccc2)CC1`, the inhibition was 3.6% in experiment [1], 1.95% in experiment [2] and 1.09% in experiment [3].
The like results for `COc1cc(CNC[C@@H](O)[C@H](Cc2ccccc2)NC(=O)c2cc(C3CCCC3)cc(N3CCCC3=O)c2)cc(OC)c1` were, in that order, 2.44%, 5.82% and -1.06%.
In the same order, the values of `N#Cc1ccc2c(c1)CCN(CCC1CCC(NC(=O)/C=C/c3nc4ccccc4s3)CC1)CC2` (centres undefined) are 1.83%, 0.31% and -0.08%.
In the same order, the values of `Cc1ccc(NC(=O)NC2CCN(CCCCCNC(=O)/C=C/c3ccc(Cl)c(Cl)c3)CC2)cc1C` are -0.29%, -0.57% and -1.51%.
As for `CCNc1cc(C(=O)N[C@@H](Cc2ccccc2)[C@H](O)CNC2CCC(C)(C)C2)cc(N2CCCCS2(=O)=O)c1` (some centres undefined), the inhibition was 2.05% in experiment [1], 2.29% in experiment [2] and 2.37% in experiment [3].
For `O=c1cc(NCCCCNCc2ccc(Br)c(Br)c2)[nH]c2ccccc12`, the values for the inhibition in experiment [1], in experiment [2] and in experiment [3] were 0.91%, 0.5% and -4.13%, respectively.
In the same order, the values of `COc1cccc(Nc2nc(C)cc(NCc3ccc(-c4c(C)noc4C)cc3)n2)c1` are 14.8%, 13.4% and 3.73%.
Take `Cc1ccc(Nc2nc(-c3ccccn3)cs2)nc1`: the inhibition in experiment [1] turned out to be 75.7%; in experiment [2], 65.5%; in experiment [3], 69.3%.
Take `Nc1nc(N)c2c(ccc3nn(S(=O)(=O)N4CCCC4)cc32)n1`: the inhibition in experiment [1] is 4.35%; in experiment [2] it was 4.05%; in experiment [3], 4.06%.
The like results for `CN1CCCc2ccc(NC(=O)Nc3ccc(Cl)c(Cl)c3)cc2C1` were, in that order, -0.95%, -0.84% and -1.33%.
In the same order, the values of `Cc1sc(NC(=O)Cc2cccc(C(F)(F)F)c2)nc1-c1cccc(Cl)c1` are 9.6%, 8.91% and 8.34%.
